TDP1 inh: qHTS Assay for Inhibitors of Tyrosyl-DNA Phosphodiesterase (TDP1). recombinant TDP1, AlphaScreen DNA substrate cleavage. Potency, µM (series often up to 130 µM), for inactives: top-dose activity change, negative = inhibition, actives largely listed as inhibitors. 350,000 tested, 0.28% active; also: nearly all actives have a fitted effect of over 40% in size
Target sequence (Q9NUW8 whole entry, looked up): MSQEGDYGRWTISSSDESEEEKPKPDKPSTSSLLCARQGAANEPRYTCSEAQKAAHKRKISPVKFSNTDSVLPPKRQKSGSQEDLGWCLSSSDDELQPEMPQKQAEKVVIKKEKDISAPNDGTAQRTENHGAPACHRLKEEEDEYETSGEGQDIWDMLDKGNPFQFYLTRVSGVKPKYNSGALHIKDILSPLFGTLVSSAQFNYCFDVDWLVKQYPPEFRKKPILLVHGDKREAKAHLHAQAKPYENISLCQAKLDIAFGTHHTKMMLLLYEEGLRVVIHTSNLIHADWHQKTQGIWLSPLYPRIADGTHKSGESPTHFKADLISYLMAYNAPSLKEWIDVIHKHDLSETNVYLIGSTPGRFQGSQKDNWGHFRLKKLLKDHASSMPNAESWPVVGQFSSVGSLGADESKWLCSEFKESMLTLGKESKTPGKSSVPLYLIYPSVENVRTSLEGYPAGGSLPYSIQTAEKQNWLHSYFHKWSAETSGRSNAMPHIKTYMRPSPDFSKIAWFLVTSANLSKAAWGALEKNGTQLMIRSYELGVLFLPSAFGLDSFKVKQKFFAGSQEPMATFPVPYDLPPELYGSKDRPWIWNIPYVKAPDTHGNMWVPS
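E. coli-derived human Tdp1, 1 nM final. Cpd preinc 15 min RT; substrate 15 nM final, 5 min RT; AS bead mix 10 ug/ml final, 10 min RT. Signal loss = tyrosine-FITC cleavage. No-enzyme wells = max signal.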
DT40 TDP1 CPT: qHTS for Inhibitors of human tyrosyl-DNA phosphodiesterase 1 (TDP1): qHTS in cells in presence of CPT | 420,000 tested, 12% active | Potency, µM (series often up to 46.2 µM), for the others: top-dose activity change, negative = growth inhibition, hits mostly inhibitors | AID 686979, 2013 | chicken DT40 Tdp1-/-;hTDP1 cells + 20 nM CPT, ATP luminescence, 48 h; also: nearly all actives have a fitted effect of over 55% in size
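Cell growth measured by CellTiter-Glo luminescence after a minimum 48 h, 37 C compound exposure with 20 nM CPT in Tdp1-knockout DT40 cells stably expressing hTDP1, seeded 400/well; qHTS titration format.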
DT40 TDP1 no CPT: qHTS for Inhibitors of human tyrosyl-DNA phosphodiesterase 1 (TDP1): qHTS in cells in absence of CPT; DT40 Tdp1-/- hTDP1 cells, no CPT, ATP luminescence, 48 h; Potency, µM (titrated, usually from 46.2 µM), inactives show top-dose activity change, negative = growth inhibition, actives largely listed as inhibitors; 420,000 tested, 15% active; AID 686978, 2013; also: nearly all actives have a fitted effect of over 55% in size
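Camptothecin absent (DMSO only). Human TDP1-complemented DT40 knockout cells, 400 cells/well, 37 °C for minimum 48 hr; ATP measured via CellTiter-Glo, 30 min dark incubation, luminescence.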
RORg inh: qHTS for inhibitors of ROR gamma transcriptional activity; Potency, µM (highest dose often 53.6 µM), for inactives: at the top dose activity change, negative = inhibition, actives largely listed as inhibitors; 310,000 tested, 5.4% active; Drosophila S2 Gal4-RORgamma UAS-luciferase reporter, 20 h; Nuclear receptor ROR-gamma (Mus musculus), P51450; also: nearly all actives have a fitted effect of over 60% in size
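A Gal4/UAS one-hybrid system in insect cells: metallothionein-promoter Gal4–ROR gamma fusion plus Photinus luciferase reporter. Copper sulfate 700 uM final, 20 hr ambient incubation, luminescent detection after 10 min with reagent.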
Gal4-VP16 FLuc: VP16 counterscreen qHTS for inhibitors of ROR gamma transcriptional activity; Potency, µM (top dose mostly 53.6 µM), for the others: top-dose activity, negative = inhibition, hits mostly inhibitors; 310,000 tested, 3.5% active; Drosophila S2 Gal4-VP16 UAS-luciferase, luminescence, 20 h;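 also: Gal4-VP16 expression switched on by copper sulfate through the metallothionein promoter; nearly all actives have a fitted effect of over 50% in size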
Active calls of the source: *; ? = inconclusive; · = no result given; [ ] = another dose, or the depositor's remark. An excerpt weighted towards active compounds, which were near 19% of everything screened. Calls follow the shape of the dose curve; as a rule, active = well fitted curve in the direction sought with a large enough effect; inconclusive = small, poorly fitted or top-dose-only effect, or another doubt; inactive = no such curve, though single readings can be large; an effect the other way counts as inactive or inconclusive. % is scaled to controls: 0 for no effect and ±100 for the full control effect; potency is read from the fitted curve at half-maximal effect.

SMILES | TDP1 inh | DT40 TDP1 CPT | DT40 TDP1 no CPT | RORg inh | Gal4-VP16 FLuc
C/C(=N\NC(=O)C(O)(c1ccccc1)c1ccccc1)c1ccc(C)o1 | 4% | ? | 18µM* | -25% | -16%
CCOc1c(Br)cc(C2CC(=O)Nc3cc4c(cc32)OCO4)cc1OC (stereo not given) | 2% | 2.9µM* | 4.6µM* | · | ·
COc1ccc(Cl)cc1S(=O)(=O)N1CCN(C(=O)c2cc(OC)c(OC)c(OC)c2)CC1 | 0% | -15% | -29% | ? | -4%
CC(CC(=O)N1CCN(C(=O)c2ccccc2)CC1)c1ccccc1 (stereo not given) | · | 6% | -2% | 9% | 0%
CCN(CC)S(=O)(=O)c1cccc(C(=O)Nc2cc(C)nn2-c2ccccc2)c1 | 0% | 2% | ? | 18% | -1%
NS(=O)(=O)c1ccc(NC(=O)CN2CCCCC2)cc1 | -2% | -12% | 1% | 0% | 4%
CCN(CC)S(=O)(=O)c1ccc(C)c(NC(=S)N2CCN(C/C=C/c3ccccc3)CC2)c1 | 4% | ? | 12µM* | 13µM* | ?
CCOC(=O)C1CCCN(S(=O)(=O)c2c(C(=O)N3CCCCC3)c(C)n(C)c2C)C1 (stereo not given) | 6% | -11% | 8% | -13% | -12%
O=C(CN1C(=O)c2ccccc2C1=O)N1CCN=C1c1ccccc1 | 2% | 13% | -3% | -3% | -2%
COc1ccc(CN=C(Nc2ccccc2)SC2CC(=O)NC2=O)cc1 (stereo not given) | 6% | 3% | -4% | 13µM* | -9%
CCOC(=O)N1CCN(C(=O)COc2ccc(S(=O)(=O)NC3CCCCC3)cc2C)CC1 | -1% | ? | 18µM* | -3% | 1%
c1ccc2c(c1)CCN(c1ncnc3nc[nH]c13)C2 | 5% | ? | ? | -22% | -3%
NNC(=O)C1CC1(c1ccccc1)c1ccccc1 (stereo not given) | 6% | 3% | 7% | -19% | -21%
Cc1ccccc1NC(=O)CSc1ccc(-c2ccc(-n3cccn3)cc2)nn1 | · | -4% | 8% | · | ·
O=[N+]([O-])c1ccc2nonc2c1Nc1ccccc1 | 5% | 7% | -6% | -6% | -6%
COCCCn1c(Cc2csc(Nc3cccc(Cl)c3)n2)nnc1SCC(=O)OC | -2% | -24% | -7% | -43% | -3%
O=C(Nc1ccccc1)c1cccc(Cn2cc(C(F)(F)F)ccc2=O)c1 | 3% | ? | 21µM* | 26% | -1%
O=C(O)CN1C(=O)/C(=C\c2cn(CC(=O)N3CCOCC3)c3ccccc23)SC1=S | 5% | -4% | -22% | -17% | 4%
COc1ccc(CCNC(=O)c2ccc3c(c2)c(C)c(C)n3Cc2ccc(F)cc2)c(OC)c1OC | 5% | 18µM* | 23µM* | · | ·
Cc1ccc(CNC(=O)c2ccc3c(=O)n4c(-c5ccc(C)cc5)csc4nc3c2)cc1 | -1% | 7.3µM* | 9.2µM* | 15% | -1%
CCOCC(=O)Nc1nnc(COc2ccc(Cl)cc2)s1 | 5% | 16µM* | 23µM* | -1%[10 µM] | 2%
CC(C)Cn1c(N)c(C(=O)COC(=O)c2ccc3ccccc3n2)c(=O)n(C)c1=O | 4% | 16µM* | 16µM* | 23% | -19%
COc1ccccc1N1CCN(C(=O)CCc2ccc(S(=O)(=O)NC(C)C)cc2)CC1 | 1% | ? | 18µM* | 0%[10 µM] | 1%
COc1cccc(/C=N/NC(=O)COc2cccc3cccnc23)c1O | -5% | 7.3µM* | 4.1µM* | 2.2µM* | 13µM*
CC#CCOC(=O)c1c(C)nc2sc3c(c2c1N)CC[C@@H](O)C3 | -14%[56.1 µM] | -59% | 11µM* | 7.1µM* | ?
SMILES | TDP1 inh | DT40 TDP1 CPT | DT40 TDP1 no CPT | RORg inh | Gal4-VP16 FLuc
Clc1cc2c(nn1)Nc1ccccc1S2 | 0% | 0% | 8% | -7% | 1%
CNC(=O)c1ccsc1NC(=O)C1CCN(S(=O)(=O)c2ccc(Cl)s2)CC1 | 0% | 16µM* | ? | · | ·
COc1ccccc1/C=N/OC(=O)c1ccc(F)cc1 | · | -6% | 13% | 0% | -2%
CCC(=O)OCOc1ccc(/C=C2/CCC(CN(C)C)C2=O)cc1 (stereo not given) | · | 2.3µM* | 2.9µM* | · | ·
COc1cc(C(=O)NCC(=O)OCC(=O)Nc2nnc(-c3ccccc3)o2)cc(OC)c1OC | · | 6% | 7% | · | ·
CC(C)(C)c1nnc(NC(=O)CCS(=O)(=O)c2ccccc2)s1 | · | 7.3µM* | 23µM* | -7% | -18%
Cc1cccc(Nc2nnc(-c3ccc(C)c(S(=O)(=O)N4CCOCC4)c3)c3ccccc23)c1 | -2%[12.3 µM] | 16µM* | 6.5µM* | · | ·
Cc1ccc(C)n1-n1cnc2sc3c(c2c1=O)CCC3 | 10% | ? | ? | -2% | -5%
CC(C)=CCOc1cc2oc(=O)ccc2cc1O | 6%[56.1 µM] | ? | -21% | 6% | 1%
CCc1nnc(NC(=O)c2cccc(NC(=O)C(C)C)c2)s1 | 5% | -11% | -19% | 11% | 17%
CC(=O)Nc1cnc(-c2cccc(C(=O)N(C)C)c2)cn1 | · | -4% | 2% | · | ·
O=C(NCCc1ccccn1)C1CCN(S(=O)(=O)c2ccc(Cl)cc2)CC1 | 2% | 6% | -2% | 0% | -6%
O=c1c(/C=N/OCc2ccc(Cl)cc2Cl)c[nH]n1-c1cccc(Cl)n1 | 11% | ? | ? | 13µM* | 20µM*
COc1cc(/C=N/NC(=O)c2ccc3c(c2)OCO3)ccc1O | 2% | -10% | 25% | 8.9µM* | 7.1µM*
NNc1nc2cccnc2n(CCNc2ncc(C(F)(F)F)cc2Cl)c1=O | 4% | 16µM* | ? | 10µM* | 2%
O=C(NNc1cccc(Cl)n1)C(F)(F)F | 3% | -20% | -4% | -27% | 7%
O=C(/C=C/c1ccc(S(=O)(=O)N2CCOCC2)cc1)N1CCCCC1 | -11% | -1% | -24% | · | ·
CCN(Cc1cccs1)C(=O)CN1C(=O)NC(c2ccccc2)(c2ccccc2)C1=O | 1% | ? | ? | · | ·
CC(=O)NCCn1c(SCc2ccccc2F)nc2ccccc2c1=O | 7% | 16µM* | 21µM* | 22% | -3%
COc1ccccc1-c1sc2ccccc2c1-c1cnc(N2CCOCC2)nc1 | · | -7% | ? | · | ·
COc1ccc(-c2nnc(CSc3nc4ccccc4c(=O)n3CC(C)C)o2)cc1OC | 2% | ? | 16µM* | -21% | -1%
C=C1C(=O)[C@@]23[C@H](O)C[C@@H]4C(C)(C)CC[C@H](O)[C@]4(C)[C@@H]2C[C@H](O)[C@@H]1[C@H]3O | 3% | 3.3µM* | ? | 2.5µM* | 3.2µM*
